Values joined by “and” are separate entries in the source; they are usually repeats but may differ in a detail not shown here. Equal values may be shown once. In all, about 5,500 compounds went through this assay and about 2,000 (36%) were called active. Another 18% or so got no clear call; they are omitted. No stated cut-off is given here; in the data, active means normalized growth mostly below about 0.91 (no sharp cut-off); inconclusive means no clear call, values can overlap the other calls; inactive means mostly above about 0.92. This is one part of the list.
Test: chemical genetic growth profiling, strain panel (AID 1159580);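 further: tested at 20 µM; growth read once vehicle control cultures reached saturation at 30 °C; 1 = growth at the plate median or of vehicle wells; lower values mean less growth of the strain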
Settings: S. cerevisiae deletion strains, growth OD

Measured: normalized growth

CC(C)[C@@H]1CC[C@@H](C)C[C@H]1O
inactive: locus YAL021C, strain ccr4, active compounds read low 0.968 | locus YAL026C, strain drs2, active compounds read low 0.987 | locus YAL030W, strain snc1, active compounds read low 0.984 | locus YBL061C, strain skt5, active compounds read low 1.01 | locus YBR009C, strain hhf1, active compounds read low 0.998 | locus YBR021W, strain FUR4, active compounds read low 1.03 | locus YBR023C, strain chs3, active compounds read low 1.01 | locus YBR171W, strain sec66, active compounds read low 0.973 | locus YBR229C, strain ROT2, active compounds read low 1.01 | locus YBR231C, strain swc5, active compounds read low 0.988 | locus YBR279W, strain paf1, active compounds read low 0.998 | locus YCL011C, strain gbp2, active compounds read low 0.982 | locus YCL016C, strain dcc1, active compounds read low 0.995 | locus YCL029C, strain bik1, active compounds read low 1.01 | locus YCL061C, strain MRC1, active compounds read low 0.986 | locus YCL069W, strain vba3, active compounds read low 0.973 | locus YCR088W, strain abp1, active compounds read low 0.979 | locus YDL005C, strain med2, active compounds read low 0.98 | locus YDL035C, strain GPR1, active compounds read low 1.02 | locus YDL040C, strain nat1, active compounds read low 0.979 | locus YDL074C, strain BRE1, active compounds read low 0.997 | locus YDL101C, strain DUN1, active compounds read low 1.01 | locus YDL134C, strain PPH21, active compounds read low 1.01 | locus YDL185W, strain tfp1, active compounds read low 1.02 | locus YDL192W, strain arf1, active compounds read low 1.02 | locus YDR001C, strain nth1, active compounds read low 0.978 | locus YDR069C, strain doa4, active compounds read low 0.992 | locus YDR101C, strain arx1, active compounds read low 0.996 | locus YDR137W, strain rgp1, active compounds read low 0.898 | locus YDR150W, strain NUM1, active compounds read low 1.01 | locus YDR159W, strain sac3, active compounds read low 0.964 | locus YDR162C, strain NBP2, active compounds read low 1.02 | locus YDR195W, strain ref2 0.986 | locus YDR297W, strain sur2, active compounds read low 0.984 | locus YDR318W, strain mcm21, active compounds read low 1.02 | locus YDR334W, strain swr1, active compounds read low 0.951 | locus YDR335W, strain msn5, active compounds read low 0.984 | locus YDR388W, active compounds read low 1.01 | locus YDR392W, strain spt3, active compounds read low 0.958 | locus YDR502C, strain sam2, active compounds read low 1.01 | locus YEL003W, strain gim4, active compounds read low 0.989 | locus YEL037C, strain rad23, active compounds read low 0.968 | locus YEL061C, strain CIN8 (second series), active compounds read low 0.963 | locus YEL061C, strain CIN8, active compounds read low 1.01 | locus YER015W, strain faa2, active compounds read low 0.996 | locus YER016W, strain bim1, active compounds read low 0.992 | locus YER110C, active compounds read low 1.03 | locus YER111C, strain swi4, active compounds read low 0.961 | locus YER155C, strain BEM2 (second series), active compounds read low 0.94 | locus YER155C, strain BEM2, active compounds read low 1.01 | locus YER167W, strain BCK2, active compounds read low 1.02 | locus YFR010W, strain ubp6, active compounds read low 0.989 | locus YGL078C, strain dbp3, active compounds read low 1.02 | locus YGL086W, strain mad1, active compounds read low 1.01 | locus YGL167C, strain pmr1, active compounds read low 1 | locus YGL173C, strain kem1, active compounds read low 0.999 | locus YGL227W, strain vid30, active compounds read low 0.981 | locus YGL240W, strain doc1, active compounds read low 0.995 | locus YGL248W, strain PDE1, active compounds read low 0.992 | locus YGL253W, strain hxk2, active compounds read low 0.995 | locus YGR078C, strain PAC10, active compounds read low 0.975 | locus YGR135W, strain pre9, active compounds read low 1.04 | locus YGR229C, strain SMI1, active compounds read low 1.03 | locus YGR252W, strain gcn5, active compounds read low 1.03 | locus YHR013C, strain ard1, active compounds read low 1.03 | locus YHR027C, strain rpn1, active compounds read low 0.996 | locus YHR030C, strain SLT2, active compounds read low 1.01 and 0.979 | locus YHR079C, strain IRE1 (second series), active compounds read low 1.01 | locus YHR079C, strain IRE1, active compounds read low 0.991 | locus YHR094C, strain hxt1, active compounds read low 1.02 | locus YHR129C, strain ARP1, active compounds read low 1.01 | locus YHR142W, strain chs7, active compounds read low 0.988 | locus YHR200W, strain rpn10, active compounds read low 1.02 | locus YIL066C, strain RNR3, active compounds read low 0.994 | locus YIL073C, strain SPO22, active compounds read low 1.09 | locus YIL125W, strain kgd1, active compounds read low 1.01 | locus YIR030C, strain dcg1, active compounds read low 1.01 | locus YJL092W, strain hpr5, active compounds read low 0.977 | locus YJL095W, strain BCK1 (second series), active compounds read low 0.986 | locus YJL095W, strain BCK1, active compounds read low 0.972 and 0.985 | locus YJL115W, strain asf1, active compounds read low 0.981 | locus YJL129C, strain trk1, active compounds read low 0.937 | locus YJL134W, strain LCB3, active compounds read low 1.01 | locus YJL154C, strain vps35, active compounds read low 0.972 | locus YJL164C, strain tpk1, active compounds read low 0.998 | locus YJL166W, strain qcr8, active compounds read low 0.986 | locus YJL168C, strain set2, active compounds read low 1.01 | locus YJL187C, strain SWE1 (second series), active compounds read low 0.984 | locus YJL187C, strain SWE1, active compounds read low 0.99 | locus YJR043C, strain POL32, active compounds read low 1.02

— PubChem BioAssay AID1159580 (chemical genetic matrix, 2015)
